This is part of a sample that, as a whole, favours compounds with a hit. Of some 83,000 tested, about 20% had one in any assay.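 For each line, cells grew in 96-well plates with the test compound present at a single concentration for 48 hours.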 The source made the active and inactive calls. The calls were made as follows: active = growth percent below 10; inactive = the rest.
The compounds below were run on 786-0 renal (assay: NCI-60 one-dose screen, 48 h (100 = growth as untreated, 0 = no growth, -100 = all killed)). Details: 10 µM unless noted.
With `COc1ccc2c(c1)OC1=C(C(=O)OC1)C2c1cc(OC)c2c(c1)OCO2` (centres undefined) the growth was 20.5% (inactive).
For `Cc1cccc(/C=N/Nc2cc(C)c3cccc(C)c3n2)n1`, the growth was 107% (inactive).
In the case of `COc1ccc(C2C=C(c3ccc(Cl)cc3)N=C3SC=C(C)N32)c(Br)c1` (centres undefined), the growth is reported as 47.2% (inactive).
With `COC1=C(OC)C(=O)C(CCCCCCCCCC[P+](c2ccccc2)(c2ccccc2)c2ccccc2)=C(C)C1=O` the growth was -57.8% (active).
For `CC1CN(c2oc(-c3ccccc3)nc2C#N)CC(C)O1` (centres undefined), the growth was 99.6% (inactive).
`COc1ccc(Cn2cc3c(c2-c2cc(OC)c(OC)c(OC)c2)CCc2cnoc2-3)cc1` was tested, and the growth was 36.3% (inactive).
For `COc1ccc(C2=C(c3cc(OC)c(OC)c(OC)c3)C(=O)CC2)cc1`, the growth was 28.9% (inactive).
With `COc1ccc2c(c1)NC1=C(C(=O)OC1)C2c1cc(OC)c2c(c1)OCO2` (centres undefined) the growth was 22.3% (inactive).
With `O=[N+]([O-])c1cc(S(=O)(=O)Oc2ccccc2)ccc1Cl` the growth was 24.1% (inactive).
With `COc1cc(NC(N)=NCCC(C)(C)Oc2ccc(C(F)(F)F)cc2)ncc1C#N` the growth was 7.56% (active).
With `COc1ccc(Nc2nn3c(-c4ccccc4)cc(-c4ccccc4)nc3c2C(N)=O)c(OC)c1` the growth was 67.6% (inactive).
In the case of `CC[N+](CC)=c1cc2oc3cc(N(C)C)ccc3nc-2cc1C`, the growth is reported as 70.4% (inactive).
`COc1ccc(Nc2ncccc2C(=O)NCc2cn(Cc3cccc(Oc4ccccc4)c3)nn2)cc1` was tested, and the growth was 51.3% (inactive).
In the case of `CN(C)CCOC(=O)Nc1ccccc1Cl`, the growth is reported as 100% (inactive).
`CN1CCN(Cc2ccc(NC(=O)c3cncc(C#Cc4cnc(N)c5cnccc45)c3)cc2C(F)(F)F)CC1` was tested, and the growth was 23.1% (inactive).
`CCC1=CCC[C@@]2(C)CCC[C@@]3(C)CCCC(C)(C)[C@]1([O-])[O+]32` was tested, and the growth was 97.9% (inactive).
In the case of `CCNc1nc(S(=O)(=O)CC)nc2ccccc12`, the growth is reported as 101% (inactive).
For `CC12CCC3C4(C)COC(c5ccco5)OC4CCC3(C)C1CC(C1=CCOC1=O)O2` (centres undefined), the growth was 93.4% (inactive).
With `Cc1cc(C)n(-c2nnc3n2N=C(c2ccc(-c4ccccc4)cc2)CS3)n1` the growth was 59.9% (inactive).
`N=c1ccc2nc3ccc(N)cc3sc-2c1` was tested, and the growth was 59.1% (inactive).
`CN(C)CCCC(C#N)c1ccccc1` (centres undefined) was tested, and the growth was 97.9% (inactive).
With `O=S(=O)(NCCCNc1nccc(-n2ccc3cccnc32)n1)c1cccc(C(F)(F)F)c1` the growth was 102% (inactive).
With `COc1cccc(-c2cc3c(O)cc(C#N)cc3[nH]2)c1` the growth was 90.5% (inactive).
`CCCCCCCCCCCCNC(=O)[C@H]1CSC(c2ccsc2)N1` (some centres undefined) was tested, and the growth was -94.8% (active).
In the case of `c1ccc(Nc2nc(Nc3ccccc3)nc(Nc3ccccc3)n2)cc1`, the growth is reported as 100% (inactive).
In the case of `O=C(Oc1ccccc1[N+](=O)[O-])C1CCCN1C(=O)OCc1ccccc1` (centres undefined), the growth is reported as 98.6% (inactive).
In the case of `O=C(/C=C\c1cccc([N+](=O)[O-])c1)/C=C/c1cccc([N+](=O)[O-])c1`, the growth is reported as 86.3% (inactive).
In the case of `CCCCCCCCCCCCNC(=O)[C@H]1CSC(c2cc3ccccc3s2)N1` (some centres undefined), the growth is reported as 11.7% (inactive).
For `COc1ccc(S(=O)(=O)Nc2cc(/C=C\c3cc(OC)c(OC)c(OC)c3)cc(OC)c2OC)cc1`, the growth was 14% (inactive).
`Oc1ccc(Cl)cc1-c1cc(-c2ccc(F)cc2)n[nH]1` was tested, and the growth was 85.6% (inactive).
For `CCCCN(CCCC)C(=O)CC`, the growth was 102% (inactive).
For `COc1ccc(N2CCN(Cc3cc(C(=O)/C=C/c4c[nH]c5ccccc45)ccc3O)CC2)cc1`, the growth was 105% (inactive).
In the case of `O=C1c2c(c3c4ccccc4n(CCCCCCBr)c3c3[nH]c4ccccc4c23)C(=O)N1O`, the growth is reported as 17.3% (inactive).
In the case of `CCCCCCCC[C@@H](O)CC(=O)N[C@@H](CC(N)=O)C(=O)N[C@@H](CCC(N)=O)C(=O)N[C@@H](CC(=O)c1cc(C)cc(O)c1C(=O)c1c(O)cccc1O)CC(C)C`, the growth is reported as 11.6% (inactive).
In the case of `S=C(S)NCCc1c[nH]c2ccccc12`, the growth is reported as 100% (inactive).
For `O=C1/C(=C/c2ccccc2)Oc2ccc(O)c(I)c21`, the growth was 98.9% (inactive).
With `COc1ccc(C2=CC(c3cc(OC)c(OC)c(OC)c3)NC(=O)N2)cc1OC` (centres undefined) the growth was 27.9% (inactive).
With `O=C(O)C1CCCCN1c1nc(Cl)nc(Cl)n1` (centres undefined) the growth was 105% (inactive).
In the case of `O=S(=O)(NCCCNc1nccc(-n2ccc3cccnc32)n1)c1ccc(Br)cc1`, the growth is reported as 104% (inactive).

From PubChem BioAssay (NCI)
